In all, about 220,000 compounds went through this assay and about 2,000 (0.91%) were called active. Not shown: some 2% with an inconclusive outcome. The list is a sample of the results. Results with a measured potency or affinity are listed apart. Values without a mark were called inactive. No stated cut-off is given here; in the data, inconclusive means inhibition above about 80% without an active follow-up result; inactive means below that; test concentration not stated here.

This test can be described thus: M. tuberculosis H37Rv growth inhibitors, H37Rv strain (AID 1626).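 Further: bacteria incubated seven days before Alamar blue readout; 0% = bacteria only wells and 100% = bacteria with antibiotic wells.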 Conditions: active compounds read high, concentration not given here.
Take `Cc1cc(C)n2nc(C(=O)OCC(=O)c3cc(C)n(CC4CCCO4)c3C)nc2n1` (centres undefined): the inhibition is -11.1%.

For the compound `CC(=O)c1ccc(NC(=O)N2C3CCC2CC(O)(c2cccnc2)C3)cc1` (centres undefined), the inhibition was -0.55%.

In the case of `CCOC(=O)c1ccc(-c2ccc(/C=N/NC(=O)CN(c3ccccc3Cl)S(C)(=O)=O)o2)cc1`, the inhibition is 6.39%.

Take `NNC(=O)c1cnn(-c2ccccc2)c1-n1cccc1`: the inhibition was -3.69%.

As to `Cc1ccc(NC(=O)C(=O)NCc2ccc(/C=C(/C#N)C(=O)NCc3cccnc3)o2)cc1C`, the inhibition was 0.05%.

Take `CCOC(=O)N1CCN(C(=O)CSCC(=O)N=c2sc3ccccc3n2C)CC1`: the inhibition is -1.11%.

Turning to `CCOC(=O)c1ccc(NC(=O)c2cc(F)c(F)cc2Cl)cc1`, the inhibition is 2.44%.

For the compound `CCOC(=O)c1ccc(NCc2nc3ccccc3n2C)cc1`, the inhibition was 51.7%.

Turning to `CC1CCC/C(=C\Nc2ccc(O)cc2)C1=O` (centres undefined), the inhibition was -13%.

For the compound `CCOC(=O)c1ccc(NC(=O)COC)cc1`, the inhibition was 79.3%.

As to `CCCOC(=O)c1ccc(NC(=O)CC(C)(C)C)cc1`, the inhibition is -1.14%.

As to `CC1CCC/C(=C\Nc2ccc(C(=O)O)cc2)C1=O` (centres undefined), the inhibition is -6.3%.

As for `CCOC(=O)Cc1nc2ccccc2[nH]1`, the inhibition is -10.4%.

Take `CCOC(=O)c1ccc(NC(=O)Nc2ccc(Cl)cn2)cc1`: the inhibition is -5.47%.

For the compound `Cc1ccc(Nc2nc(C(=O)N3CCC(C(=O)N4CCN(C)CC4)CC3)cs2)cc1`, the inhibition was -9.19%.

`O=C(NCC1CCCO1)c1sc2cc(Cl)ccc2c1Cl` (centres undefined): the inhibition is 10.4%.

As for `CCN1CCN(C(=O)c2nn(-c3ccc(C)cc3)c(=O)c3c2c2ccccc2n3C)CC1`, the inhibition is 1.02%.

As to `CC(=O)c1c(C)[nH]c(C(=O)CSc2nnc(-c3ccccc3)n2Cc2ccc3c(c2)OCO3)c1C`, the inhibition was 0.21%.

In the case of `CN1CCC(N2CCN(c3cccc(C(F)(F)F)c3)CC2)CC1`, the inhibition is -9.94%.

As for `S=c1[nH]nc(Cc2ccccc2)n1-c1ccc(Cl)cc1`, the inhibition was -10.8%.

On to `NNc1nc2ccc(Cl)cc2s1`, for which the inhibition is 52.6%.

As for `Cn1c(=O)c2c(nc(N/N=C/c3cccs3)n2Cc2ccccc2)n(C)c1=O`, the inhibition is 3.67%.

As to `CCOC(=O)c1ccc(NC(=O)CCC(=O)OC)cc1`, the inhibition was 72.2%.

With `O=c1[nH]c(Nc2ccccc2)cc2ccccc12`, the inhibition is -8.22%.

In the case of `CCCOC(=O)c1ccc(NC(=O)C(CC)CC)cc1`, the inhibition was 0.89%.

Consider `CCOC(=O)c1ccc(NC(=O)COc2ccccc2CNCCO)cc1`, for which the inhibition is 91.9%.

For `CCOC(=O)c1ccc(NC(=O)COc2ccccc2CNC2CCCC2)cc1`, the inhibition is 11.1%.

As for `CCOC(=O)c1ccc(NC(=O)C2CCN(S(=O)(=O)CC)CC2)cc1`, the inhibition was 51.8%.

With `CCOC(=O)c1ccc(NC(=O)CNC(=O)C2CCCCC2)cc1`, the inhibition is -1.48%.

With `O=c1[nH]c(Nc2ccc(F)cc2)cc2ccccc12`, the inhibition was 3.27%.

Turning to `COc1ccccc1NC(=O)CCC(=O)N/N=C(/C)c1ccc(C)cc1`, the inhibition is 0.52%.

For the compound `O=C(N/N=C/c1ccccn1)C(=O)N1CCCCCC1`, the inhibition was -1.83%.

For the compound `O=C(CSc1ncccn1)N1CCCc2ccccc21`, the inhibition was -8.67%.

Turning to `CCCCN(C(=O)c1c(C)[nH]c(C(=O)OCC)c1C)c1ccccc1`, the inhibition was -3.19%.

As to `COc1ccc(-n2c(=O)c3ccccc3n(CC(=O)c3ccccc3)c2=O)cc1OC`, the inhibition is -3.99%.

For the compound `C/C(=N\NC(=O)C1CC1(C)c1ccccc1)c1ccco1` (centres undefined), the inhibition is 5.62%.

Take `Cn1ncc(C#N)c1NC(=O)c1nn2cccnc2c1Cl`: the inhibition is 6.92%.

Regarding `Cc1ccc(C(=O)OCC(=O)NCC(F)(F)F)cc1C`, the inhibition was 9.6%.

For `O=C(CC1C(=O)NCCN1CC1CCCCC1)NCCc1ccc(F)cc1` (centres undefined), the inhibition is -4.2%.

Take `CCOC(=O)c1ccc(NS(C)(=O)=O)cc1`: the inhibition is -0.25%.

Consider `COC(=O)Cc1ccc(NC(=O)c2ccc(C(C)(C)C)cc2)cc1`, for which the inhibition is 6.95%.

As to `CCOC(=O)c1ccc(NC(=O)CN2C(=O)CCC2=O)cc1`, the inhibition was -7.66%.

Take `CCOC(=O)c1ccc(NC(=O)CN2C(=O)CNC2=O)cc1`: the inhibition is -6.17%.

For `CCOC(=O)Cc1ccc(NC(=O)c2ccccc2Br)cc1`, the inhibition is 7.37%.

Consider `CC(=O)c1cccc(NC(=O)Cc2coc3cc4c(cc23)CCC4)c1`, for which the inhibition is 6.34%.

Consider `CCOC(=O)c1ccc(NC(=O)CNC(=O)C23CC4CC(CC(C4)C2)C3)cc1`, for which the inhibition is -2.81%.

Turning to `Cc1ccc(C)c(NC(=O)Cc2coc3cc4c(cc23)CCC4)c1`, the inhibition was 9.72%.

Consider `O=S(=O)(Cc1ccccc1)Cc1cnc(Cl)s1`, for which the inhibition was 4.1%.

With `CCCOCCc1nnc(N)s1`, the inhibition is 1.89%.

Regarding `Cc1cccc(OCCSc2cc(C)nc(N)n2)c1`, the inhibition was 6.69%.

With `COc1ccc(/C=C/C(=O)c2ccncc2)c2ccccc12`, the inhibition was 76%.

`Cc1[nH]c2ccccc2c1/C=C/C(=O)c1ccncc1`: the inhibition is 6.67%.

Consider `O=C(/C=C/c1ccc2c(c1)OCO2)Nc1cccnc1`, for which the inhibition was 8.75%.

Consider `CCCCN(CCNP(=O)(OCC)OCC)CP(=O)(OCC)OCC`, for which the inhibition is -3.59%.

As to `COc1ccc2nc(N)sc2c1`, the inhibition is 42%.

Take `Nc1nc2ccc(O)cc2s1`: the inhibition was -4.72%.

`O=C(O)CSC1=NC(=Nc2cccc(Cl)c2)C2(CCCCC2)N1c1ccccc1`: the inhibition is 5.37%.

Turning to `O=C(NC1CC1)C1=C[C@@H](c2ccccc2)C[C@@H](OCc2ccc(CO)cc2)O1`, the inhibition is -10.6%.

Consider `COc1ccccc1N1CCN(c2nc3ccccn3c(=O)c2C=O)CC1`, for which the inhibition is -13.2%.

Consider `C=CCNc1oc(-c2cccs2)nc1C#N`, for which the inhibition was -10.7%.

Regarding `N#Cc1nc(-c2cccs2)oc1NCc1ccccc1`, the inhibition was 6.94%.

Consider `CCOC(=O)C1(Cc2ccccc2)CCN(Cc2ccc(COC)o2)CC1`, for which the inhibition is 8.15%.

`Cc1cccc(NC(=O)CSc2nnc(-c3ccncc3)n2C)c1`: the inhibition is -2.48%.

As for `COC(=O)c1ccc(N)c(N=CC2=C(O)CC(C)(C)CC2=O)c1`, the inhibition was 99.2%.

As for `CCSC1=C(C#N)C(c2cccs2)C(C(=O)OC)=C(C)N1` (centres undefined), the inhibition was -5.12%.

Consider `CCOCCSC1=C(C#N)C(c2cccs2)C(C(C)=O)=C(C)N1` (centres undefined), for which the inhibition was -2.87%.

As for `Cc1nc2cc(NC(=O)CCS(=O)(=O)c3ccccc3)ccc2s1`, the inhibition is -0.27%.

As to `Nc1ncnc(Oc2ccccc2F)c1[N+](=O)[O-]`, the inhibition is 7.09%.

As for `Cc1ccccc1Oc1ncnc(N)c1[N+](=O)[O-]`, the inhibition is -1.2%.

For `COc1ccc(NC(=O)C(=O)NCCN2CCN(C(=O)c3ccco3)CC2)cc1`, the inhibition is 4.1%.

Turning to `O=C(Cc1cccs1)Nc1ccc(-c2nc3ccccc3[nH]2)cc1`, the inhibition is 1.13%.

Take `O=C(COc1ccccc1)Nc1cccc(-c2nc3cc4ccccc4cc3[nH]2)c1`: the inhibition was 55.3%.

Turning to `O=C(Nc1cccc([N+](=O)[O-])c1)N1CCN(c2ccccc2)CC1`, the inhibition was -7.11%.

Take `CC(=O)c1ccc(NC(=O)N2CCN(c3ccc(C)cc3)C(C)C2)cc1` (centres undefined): the inhibition was 0.07%.

In the case of `Cc1ccc(NC(=S)NCc2ccccc2)cc1S(=O)(=O)N1CCCCC1`, the inhibition is -3.09%.

For `Cc1cc2c(ncn2Cc2ccccc2)c(N)c1C`, the inhibition was 1.64%.

For the compound `CCCn1cnc2c(N)c(C)c(C)cc21`, the inhibition is -8.86%.

On to `N#C/C(=N\Nc1c(Cl)cccc1Cl)C(=O)NN`, for which the inhibition is 0.65%.

Consider `O=[N+]([O-])c1cc(/C=N\Nc2nc(-c3ccccc3)cs2)ccc1O`, for which the inhibition is -2.52%.

In the case of `O=C(Nc1ccccc1Cl)Oc1ccc(Cl)cc1Cl`, the inhibition is -3.15%.

For `O=C(Nc1ccccc1Cl)Nc1ccccc1Cl`, the inhibition is -9.3%.

On to `Cn1c(NC(=O)C2CC2)cc(=O)n(C)c1=O`, for which the inhibition is 5.07%.

On to `O=c1oc(/C=C/c2ccccc2)nc2sc3c(c12)CCC3`, for which the inhibition is -3.48%.

Consider `CCn1c(/C=C/c2ccccc2)nc2ccccc2c1=O`, for which the inhibition is 0.15%.

Turning to `COC(=O)c1cc(OC)c(OC)cc1NC(=O)c1cccnc1`, the inhibition was 4.7%.

As to `CCCOc1c(Cl)cc(C(=O)NC)cc1OC`, the inhibition is 12%.

Turning to `COC(=O)CC1C(=O)NCCN1C(=O)c1sc2ccccc2c1Cl` (centres undefined), the inhibition is -9.23%.

`O=C(COC(=O)Cc1ccccc1F)Nc1ccc(Cl)cn1`: the inhibition was -6.09%.

On to `CCOc1ccc2ncc(S(=O)(=O)c3ccccc3)c(N3CCC4(CC3)OCCO4)c2c1`, for which the inhibition is -1.36%.

On to `COc1ccc(S(=O)(=O)c2cnc3ccc(OC)cc3c2N2CCC3(CC2)OCCO3)cc1`, for which the inhibition is 9.48%.

With `Cc1ccc(N2C(=O)[C@@H]3[C@H](C2=O)C2c4ccccc4C=NN2[C@@H]3C(=O)c2ccc(Cl)cc2)cc1` (some centres undefined), the inhibition is 8.72%.

Regarding `Cc1ccc(-n2cc(-c3ccc([N+](=O)[O-])cc3)[nH]c2=S)c(C)c1`, the inhibition was 3.47%.

In the case of `Cc1ccc(C(=O)CSc2ccccn2)cc1`, the inhibition was -3.3%.

As to `O=C(O)c1ccnc(SCC(=O)c2ccccc2)c1`, the inhibition was -4.56%.

As to `CCC(CC)C(=O)Nc1cc([N+](=O)[O-])ccc1Cl`, the inhibition was 5.59%.

Regarding `O=C(CCCC(=O)OCC(Cl)=C(Cl)Cl)Nc1ccccc1F`, the inhibition is -0.28%.

As to `CC(=O)n1cc(Nc2ccc([N+](=O)[O-])cc2)c2ccccc21`, the inhibition was 3.13%.

Regarding `CC(=O)n1cc(Nc2ccccc2C(=O)O)c2ccccc21`, the inhibition is -4.19%.

In the case of `CC(=O)n1cc(-c2ccncc2)c2ccccc21`, the inhibition is 8.31%.

For `CC(=O)N(c1ccc(Cl)cc1)c1cn(C(C)=O)c2ccccc12`, the inhibition is 11.9%.

`O=Cc1[nH]c2ccccc2c1N(C(=O)CCl)c1ccc([N+](=O)[O-])cc1`: the inhibition was -1.28%.

On to `COC(=O)c1cn(C(=O)c2ccc(Cl)cc2)c2ccccc12`, for which the inhibition is -3.26%.

As to `CCOC(=O)c1ccccc1Nc1cn(C(C)=O)c2ccccc12`, the inhibition is 3.14%.

As to `COc1ccccc1N(C(=O)CCl)c1cn(C(C)=O)c2ccccc12`, the inhibition was 42.8%.

Values taken from PubChem BioAssay AID1626 (SRMLSC, 2009).
